Most compounds without a hit are left out; they make up all but 1.4% or so of the library.
S-ASM inh: Inhibitors of Secretory Acid Sphingomyelinase (S-ASM): qHTS; Sphingomyelin phosphodiesterase (Homo sapiens), P17405; placental ASM, HMU-PC fluorogenic substrate, 60 min; Potency, µM (highest dose often 57.5 µM), for inactives: top-dose activity change, negative = inhibition, hits mostly inhibitors; actives 0.006% (n = 340,000); AID 504937, 2011; further: potency means the concentration at half of the fitted maximal effect
Target sequence (P17405 47-631 limits assumed): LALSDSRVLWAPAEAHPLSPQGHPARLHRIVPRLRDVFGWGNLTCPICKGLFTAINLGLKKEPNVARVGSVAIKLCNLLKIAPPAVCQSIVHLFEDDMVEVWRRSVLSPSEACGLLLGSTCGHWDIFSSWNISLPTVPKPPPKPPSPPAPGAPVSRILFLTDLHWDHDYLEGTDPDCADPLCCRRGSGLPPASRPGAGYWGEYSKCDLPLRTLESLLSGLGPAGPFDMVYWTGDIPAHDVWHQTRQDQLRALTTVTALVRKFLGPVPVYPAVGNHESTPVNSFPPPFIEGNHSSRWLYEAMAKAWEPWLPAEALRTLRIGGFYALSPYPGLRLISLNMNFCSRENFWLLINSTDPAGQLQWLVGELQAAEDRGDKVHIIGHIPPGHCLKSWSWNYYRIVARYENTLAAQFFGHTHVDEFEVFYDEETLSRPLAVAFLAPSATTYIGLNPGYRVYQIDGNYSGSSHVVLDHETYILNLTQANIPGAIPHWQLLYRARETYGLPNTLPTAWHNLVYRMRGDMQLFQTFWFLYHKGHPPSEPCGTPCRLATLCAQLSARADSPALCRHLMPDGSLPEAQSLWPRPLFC
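HMU-PC0 cleavage (9 uM final) by human placental ASM, 60 min at 37 °C following 10 min compound exposure at RT; stopped at pH 10, fluorescence Ex 386/Em 447 nm.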
pAkt inh: HTS Assay for Inhibitors of Akt Phophorylation: Primary Screen | Neuro2A IGF-stimulated pAkt S473 HTRF, 20 min; hits give low values | actives 0.32% (n = 360,000) | activity change, % for hits at 50 µM; in the data active means activity change below about -80%; inconclusive means mostly about -51% to -80%; further: on the % scale 0 is the no-effect control and ±100 the full control effect
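Neuro2A cells (4,500/well, DMEM with 0.5% FBS) were treated with compound at a single 50 µM final concentration, stimulated with 6 nM IGF for 20 min at 37 °C, and lysed. Phospho-Akt Ser473 was read by HTRF as 665/615 ratio ×10^4.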
ALOX12 inh: Primary qHTS assay for inhibitors of human arachidonate 12S-lipoxygenase (ALOX12): Round 2; Polyunsaturated fatty acid lipoxygenase ALOX12 (Homo sapiens), P18054; purified 12hLO, xylenol orange hydroperoxide absorbance; Potency, µM (highest dose often 108 µM), without a hit: at the highest dose activity change, negative = inhibition, usual class: inhibitors; actives 1.1% (n = 580,000); AID 1671190, 2021; further: potency means the concentration at half of the fitted maximal effect; on the % scale 0 is the no-effect control and ±100 the full control effect
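Hydroperoxide product was detected by ferrous iron/xylenol orange as the 573 to 405 nm absorbance ratio. Arachidonic acid at 40 uM (final) was turned over for 30 min at room temperature by 150 nM human 12hLO, pH 7.0 Hepes buffer, after 15 min compound preincubation.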
Vif-A3G inh: qHTS for Inhibitors of Vif-A3G Interactions: qHTS. DNA dC->dU-editing enzyme APOBEC-3G (Homo sapiens), Q9HC16. HeLa A3G-eYFP + Vif (tagged APOBEC3G with the HIV-1 protein that degrades it), YFP fluorescence, overnight. Potency, µM (series often up to 46.1 µM), inactives show top-dose activity, negative = active, most hits filed as inhibitors. actives 0.076% (n = 410,000). AID 602310, 2012; further: potency means the concentration at half of the fitted maximal effect; on the % scale 0 is the no-effect control and ±100 the full control effect; nearly all actives have a fitted effect of over 60% in size
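HeLa cells stably expressing Vif and C-terminally eYFP-tagged A3G, seeded overnight at 37 deg C, then exposed to compound by pintool overnight at 37 deg C. Rise in yellow fluorescence (Ex 488/Em 500-530, Acumen) marks blocked Vif-driven A3G degradation.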
PTAP TSG101 blk: qHTS Assay for Iinhibitors of HIV-1 Budding by Blocking the Interaction of PTAP/TSG101; Tumor susceptibility gene 101 protein (Homo sapiens), Q99816; AID 493005, 2010; 340,000 tested, under 10 active; Fluorescence polarization, FITC-PTAP peptide / Tsg101 binding; Potency, µM (top dose mostly 115 µM), without a hit: top-dose activity change, negative = inhibition, most hits filed as inhibitors; active means well fitted inhibition curve with a large enough effect in the main read-out, with a control signal flat, not every such curve was filed as active; inconclusive means small, poorly fitted or top-dose-only effect, or effect the other way, or a change in a side signal; inactive means no such curve, though single readings can be large or run the other way; further: potency means the concentration at half of the fitted maximal effect; % of control where 0% means no effect
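Tsg101 binding domain (10 uM final) was mixed with compound and a FITC-labeled PTAP peptide (50 nM final) in HEPES pH 7.5 buffer with NaCl, Tween 20, EDTA and TCEP; fluorescence polarization was read after 20 min at r.t.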
Vif-A3F inh: qHTS for Inhibitors of Vif-A3F Interactions: qHTS | Potency, µM (titrated, usually from 46.1 µM), without a hit: at the highest dose activity, negative = active | actives 0.2% (n = 390,000) | HeLa A3F-eYFP + Vif (tagged APOBEC3F with the HIV-1 protein that degrades it), YFP fluorescence increase; further: potency means the concentration at half of the fitted maximal effect; % of control where 0% means no effect; nearly all actives have a fitted effect of over 65% in size
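HeLa cells stably expressing Vif plus C-terminally eYFP-tagged A3F were seeded, incubated overnight at 37 deg C, dosed with compound, incubated overnight again at 37 deg C. Yellow fluorescence (Ex 488/Em 500-530) reported blocked Vif-mediated A3F-eYFP degradation.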
An asterisk follows results filed as active; i = inactive; ? = inconclusive; . = not tested or not shown; [ ] = remark or other dose. Unless noted, the call rests on the fitted dose curve; in most records, active means well fitted curve in the direction sought with a large enough effect; inconclusive means small, poorly fitted or top-dose-only effect, or another doubt; inactive means no such curve, though single readings can be large; an effect the other way counts as inactive or inconclusive.

SMILES | S-ASM inh | pAkt inh | ALOX12 inh | Vif-A3G inh | PTAP TSG101 blk | Vif-A3F inh
CCOC(=O)c1nc2ccccc2nc1Nc1cccc(OC)c1 | . | . | -28% | . | . | .
O=C(N/N=C/c1ccccn1)c1ccc([N+](=O)[O-])cc1Cl | 1% | i | 17% | 4% | -2% | 1%
Cc1cc(-c2ccccc2)nc(SCC(=O)c2ccc3c(c2)OCCCO3)n1 | . | . | 21% | . | . | .
CCOc1ccc(CCNS(=O)(=O)c2ccc(-c3ccc(=O)[nH]n3)o2)cc1OCC | -1% | i | 28% | 0% | -7% | -12%
Cc1cnc2c(S(=O)(=O)N(C)CC(=O)Nc3cccc(C)c3C)cccc2c1 | . | . | -34% | . | . | .
CCOCCOC(=O)c1nc2ccccc2nc1Nc1cc(C)cc(C)c1 | . | . | 7.1µM* | . | . | .
O=C(NC1CCCCC1)O[C@@H]1CO[C@H]2[C@@H]1OC[C@@H]2n1nnnc1SCc1ccco1 | . | . | 3.5µM* | . | . | .
Cc1noc(C)c1S(=O)(=O)N1CCCN(Cc2ccncc2)C(c2ccccc2)CC(=O)NCC1 (stereo not drawn) | . | . | 49% | . | . | .
CC(=O)NC1(C)CCN(Cc2cnc(-c3ccccc3OCc3ccccc3)s2)CC1 | . | . | 8.9µM* | . | . | .
CCc1ccc(CCC(=O)Nc2cccc3cccnc23)cc1 | . | . | 28% | . | . | .
COc1ccc(C(=O)NC(=S)NCc2ccccc2)cc1 | -4% | i | 0.71µM* | 1% | -2% | 2%
Cc1ccc(NC(=S)NC(=O)c2ccc(F)cc2)cc1S(=O)(=O)Nc1cccc(Cl)c1 | -16% | i | 13µM* | -21% | -2% | ?
N#Cc1cccc(S(=O)(=O)N[C@H]2[C@H](O)[C@H](O)C[C@@H]2c2ccc(C(F)(F)F)cc2)c1 | . | . | 23%[176 µM] | . | . | .
Oc1ccc2ccccc2c1CN1CCN(c2ccccc2F)CC1 | 3% | i | 45µM* | 0% | -1% | -7%
CCOc1ccccc1Oc1coc2cc(OCc3ccccc3)ccc2c1=O | . | . | -5% | . | . | .
CCOC(=O)Cc1nnc(Nc2cccc(C)c2)c2ccccc12 | -3% | -109%* | -1% | 1% | -4% | -14%
CC(=O)c1cccc(S(=O)(=O)Nc2cccnc2)c1 | -5% | i | 8.9µM* | 2% | -1% | -11%
CCCN(CCC)C(=O)c1cc2sc3ccccc3c2s1 | . | . | 5µM* | . | . | .
Cc1nn2c(c1-c1cccnc1N1CCOCC1)N(CC1CC1)CCC2 | . | . | 10µM* | . | . | .
COc1cc(C(=O)Nc2cccc(-c3nnc(-c4ccco4)o3)c2)ccc1OC(C)=O | -8% | i | 1% | -17% | 0% | -16%
COc1ccccc1/C(C)=N/NC(=S)NCc1ccccc1 | -2% | i | 40µM* | 0% | 0% | ?
CN(C)CCCn1c(=S)[nH]c2sc3c(c2c1=O)CCCC3 | 78% | i | 14µM* | 1% | 1% | -2%
COc1ccc(-c2n[nH]c(=S)n2-c2ccc(C)cc2C)cc1 | -1% | i | 6.3µM* | 0% | 1% | ?
CC(NC(=O)C1CCN(C(=O)C(C)(C)C)CC1)C1CC1 (stereo not drawn) | . | . | 7% | . | . | .
CCCc1ccc(C(C)NC(=S)NCc2ccc(F)cc2)cc1 (stereo not drawn) | -11% | i | 32µM* | 2% | -2% | -5%
SMILES | S-ASM inh | pAkt inh | ALOX12 inh | Vif-A3G inh | PTAP TSG101 blk | Vif-A3F inh
CN1Cc2ncnc(NCCc3ccc(F)cc3)c2CN(c2ccc(Cl)cc2)C1=O | . | . | 71µM* | . | . | .
C[C@@H](NC(=O)Nc1ccc(Cl)cc1)c1onc(-c2ccccc2)c1C(=O)O | . | . | 8%[176 µM] | . | . | .
CCCS(=O)(=O)c1c(S(=O)(=O)CCC)c2c(N)cccn2c1C(=O)c1ccc(Br)cc1 | -13% | i | 6.3µM* | 1% | 0% | 3%
CCc1ccc(OCC(=O)NNC(=S)NC(=O)C2CCCCC2)c(Br)c1 | 1% | i | 7.9µM* | -3% | -11% | 6%
COC(=O)C1C2CC3c4[nH]c5cc(OC)ccc5c4CCN3CC2CC(OC2CCCCO2)C1OC (stereo not drawn) | . | i | 36% | -9% | . | 11µM*
Cc1ccc2nc(-c3ccc(O)c(O)c3)cn2c1 | -5% | i | 18µM* | -10% | 1% | -8%
COC(=O)CNC(=O)C1=NOC2CN(C(=O)NC(C)C)CC12 (stereo not drawn) | . | . | 2%[6.33 µM] | . | . | .
O=C1c2cccc3c(N4CCCCC4)ccc(c23)C(=O)N1c1ccccc1O | ? | i | -150% | 14% | ? | 8.9µM*
CCSCc1ccc(C(=O)O)cc1 | . | . | 52% | . | . | .
CC(C(=O)N(C)CC(=O)Nc1ccccc1C(F)(F)F)N1CCN(Cc2ccccc2)CC1 (stereo not drawn) | . | . | -1% | . | . | .
CC(OC(=O)c1cc(-c2ccco2)nc2ccccc12)C(=O)NC(=O)NC1CCCCC1 (stereo not drawn) | . | . | 7.9µM* | . | . | .
COc1ccc2cc(C(=O)NCc3ccncc3)c(C)nc2c1 | . | . | -19% | . | . | .
COc1ccc(C)cc1S(=O)(=O)[C@H]1CS(=O)(=O)C[C@@H]1NCc1ccccn1 | . | . | 18% | . | . | .
Cc1nc(SCc2ccccc2Cl)c(C#N)c(C)c1C | . | . | -8% | -1% | . | -3%
Cn1nnnc1-c1cc(Br)ccc1NC(=O)c1ccccc1 | -1% | -104%* | -4% | 0% | -8% | 3%
O=C1c2ccccc2-c2nc3ccccc3cc21 | -5% | i | -1% | -8% | -3% | 2.8µM*
CC(=O)N1N=C(c2cccc(O)c2)CC1c1ccco1 (stereo not drawn) | . | . | 7% | . | . | .
c1ccc2c(c1)CC/C2=N/Nc1nc2ccccc2[nH]1 | -2% | i | ? | ? | 1% | 7%
O=C(Nc1cccc(-c2nc3ccccc3s2)c1)c1ccc2c(c1)OCO2 | -7% | i | 10%[57.4 µM] | -10% | -1% | 0%
COc1cc(-c2csc(C)n2)ccc1O | 2% | i | 0% | 4% | -5% | 2%
CN1CCN(c2cc(N3CCN(C(=O)c4ccco4)CC3)c3c4c(onc24)-c2ccccc2C3=O)CC1 | -14% | i | . | 6% | ? | 2%
COc1ccc(CN2C(=O)CO[C@H]3CN(Cc4c[nH]c5ccccc45)C[C@H]32)cc1 | . | . | 40µM* | . | . | .
O=C(COc1ccc(-c2nnc3n2CCCC3)cc1)Nc1ccc(Br)cc1 | . | . | 4% | . | . | .
COc1ccc(Nc2ccc([N+](=O)[O-])cn2)cc1 | -8% | i | 28µM* | 5% | -2% | -2%
CCN1C(=O)[C@H]2[C@@H](c3ccc(-c4cccc(Cl)c4)c(OC)c3)N3CCC[C@@]3(C(=O)OC)[C@H]2C1=O | 17% | i | 50µM* | 0% | -2% | 0%
C=C(C)CC1NC2CC(C)(C)C1c1c(Br)ccc(Br)c12 (stereo not drawn) | . | . | -12% | . | . | .

Bioassay records (PubChem)
